Measurements reported in PubChem BioAssay (NCATS).
Where “and” joins values, the source holds several entries; their conditions need not be identical. Equal entries are not always repeated. Records with an inconclusive call do not appear. Calls of active or inactive are those of the source. Unless noted, calls follow the shape of the dose curve; as a rule, active = well fitted curve in the direction sought with a large enough effect; inconclusive = small, poorly fitted or top-dose-only effect, or another doubt; inactive = no such curve, though single readings can be large; an effect the other way counts as inactive or inconclusive.

How the values were obtained:
Tov112D = assay: Primary qHTS to identify gynecologic anti-cancer compounds using libraries of approved drugs and bioactive compounds (AID 1345084); conditions: Gynecologic cancer cell panel viability, ATPlite luminescence, 48 h; series mostly up to 57.5 µM; also: nearly all actives have a fitted effect of over 55% in size; also: potency is read from the fitted curve at half-maximal effect
Outline: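 Five-point cytotoxicity, 48 h drug exposure at 37 C, 5% CO2, on cells seeded 16 h beforehand. ATP content read by ATPlite luminescence.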

[1] = Drug repurposing screens with cells derived from glioblastoma tumor samples (AID 1345199); conditions: GBM patient neurospheres viability, ATP luminescence, 48 h; also: nearly all actives have a fitted effect of over 40% in size; also: potency is read from the fitted curve at half-maximal effect; as to activity, negative = cell killing: % is scaled to controls: 0 for no effect and ±100 for the full control effect
Outline: (§1)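 Four patient lines of CD133+ GBM neurospheres were screened at several concentrations; hits were retested in those lines plus three slower-growing GBM lines, using 48-hour treatment and ATP-based viability.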

astro = assay: as above; conditions: viability, ATP luminescence, 48 h; series mostly up to 45.9 µM
Outline: as §1

[2] = target: Nuclear receptor subfamily 1 group I member 2 (Rattus norvegicus) (UniProt Q9R1A7); assay: qHTS assay for small molecule activators of the rat pregnane X receptor (rPXR) signaling pathway (AID 651751; call rule not given here; also: 0% is about no effect); conditions: rPXR reporter cells, luciferase (One-Glo), 24 h
[3] = qHTS assay for small molecule activators of the human pregnane X receptor (PXR) signaling pathway (AID 720659; call rule not given here; also: 0% is about no effect)
[4] = qHTS assay to identify inhibitors of the type 1 interferon - major histocompatibility complex class I in skeletal muscle: Counter screen cell viability and HiBit confirmation (AID 1347412); conditions: iHSKM muscle cells + IFN-b, HiBiT or CellTiter-Glo, 24 h; Potency: HiBiT; Viability, at 45.9 µM (top of the series); also: nearly all actives have a fitted effect of over 60% in size; also: potency is read from the fitted curve at half-maximal effect
Outline: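 Human myoblast knock-in line, 4.0 ng/ml IFN-beta stimulation, 24 h compound treatment. Endpoints: HiBiT lytic luminescence (HLA-B level) and CellTiter Glo (ATP). Dosing 12 concentrations, 3-fold steps, 46 uM highest final.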

[5] = at 45.9 µM (top of the series), tumour line B
[6] = at 45.9 µM (top of the series), tumour line D
[7] = at 46 µM (top of the series), tumour line A
[8] = at 46.1 µM (top of the series), tumour line C
[9] = at 20 µM (top of the series), tumour line C
[10] = at 21.2 µM (top of the series), tumour line B
[11] = at 21.2 µM (top of the series), tumour line D

Nuclear receptor subfamily 1 group I member 2 (Rattus norvegicus), sequence (Q9R1A7 whole entry, looked up): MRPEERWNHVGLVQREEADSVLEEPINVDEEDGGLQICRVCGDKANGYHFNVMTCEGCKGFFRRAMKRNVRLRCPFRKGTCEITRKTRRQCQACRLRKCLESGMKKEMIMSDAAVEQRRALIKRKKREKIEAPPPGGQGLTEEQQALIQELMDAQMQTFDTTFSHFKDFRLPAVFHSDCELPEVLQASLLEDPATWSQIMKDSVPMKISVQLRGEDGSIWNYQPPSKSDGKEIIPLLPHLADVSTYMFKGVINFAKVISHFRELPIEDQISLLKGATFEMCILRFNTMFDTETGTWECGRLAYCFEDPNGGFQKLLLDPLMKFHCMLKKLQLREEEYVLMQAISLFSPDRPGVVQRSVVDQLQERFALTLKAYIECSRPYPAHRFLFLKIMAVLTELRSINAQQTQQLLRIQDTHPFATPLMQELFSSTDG

NC(CO)C(=O)NNCc1ccc(O)c(O)c1O (centres undefined)
inactive: Potency (Tov112D) | activity, negative = cell killing [1, 5] -5.28% | activity, negative = cell killing [1, 6] -22% | activity, negative = cell killing [1, 7] -18.9% | activity, negative = cell killing [1, 8] 12.3% | Potency (astro)

CC(C)(Oc1ccc(C2CC2(Cl)Cl)cc1)C(=O)O (centres undefined)
inactive: Potency (Tov112D) | activity, negative = cell killing [1, 5] -9.51% | activity, negative = cell killing [1, 6] -16.1% | activity, negative = cell killing [1, 7] -29.3% | activity, negative = cell killing [1, 8] 6.66% | max response [2] 27.5% | outcome [3]

Cc1cn([C@H]2C=C[C@@H](CO)O2)c(=O)[nH]c1=O
inactive: Potency (Tov112D) | activity, negative = cell killing [1, 5] -6.16% | activity, negative = cell killing [1, 6] -7.24% | activity, negative = cell killing [1, 7] -20.7% | activity, negative = cell killing [1, 8] -21.2% | max response [2] 0.921% and -1.01% and -5.21% | outcome [3]

CC(C)Cc1ccc(C(C)C(=O)O)cc1 (centres undefined)
inactive: Potency (Tov112D) | activity, negative = cell killing [1, 5] -11.8% | activity, negative = cell killing [1, 6] -6.13% | activity, negative = cell killing [1, 7] -21.1% | activity, negative = cell killing [1, 8] -7.76% | Potency (astro) | outcome [3]

Nc1nnc(-c2cccc(Cl)c2Cl)c(N)n1
inactive: Potency (Tov112D) | activity, negative = cell killing [1, 5] -10.9% | activity, negative = cell killing [1, 6] -13.4% | activity, negative = cell killing [1, 7] -13.9% | activity, negative = cell killing [1, 8] -25.4% | Potency (astro)

CC(=O)OCC(CCn1cnc2cnc(N)nc21)COC(C)=O
inactive: Potency (Tov112D) | activity, negative = cell killing [1, 5] -16.1% | activity, negative = cell killing [1, 6] -3.4% | activity, negative = cell killing [1, 7] -17.2% | activity, negative = cell killing [1, 8] -0.294% | Potency (astro)

Cc1cc(C(C)(C)C)c(O)c(C)c1CC1=NCCN1
inactive: Potency (Tov112D) | activity, negative = cell killing [1, 5] -18.7% | activity, negative = cell killing [1, 6] -26.9% | activity, negative = cell killing [1, 8] 5.76% | Potency (astro)

Cn1c(=O)c2c(ncn2C)n(C)c1=O
inactive: Potency (Tov112D) | activity, negative = cell killing [1, 5] -15% | activity, negative = cell killing [1, 6] -11.6% | activity, negative = cell killing [1, 7] -31.4% | activity, negative = cell killing [1, 8] -0.268% | Potency (astro) | max response [2] 0.943% and 1.54% | outcome [3]

O=C(C1CCCCC1)N1CC(=O)N2CCc3ccccc3C2C1 (centres undefined)
inactive: Potency (Tov112D) | activity, negative = cell killing [1, 5] -15.1% | activity, negative = cell killing [1, 6] -7.27% | activity, negative = cell killing [1, 8] -6.57% | Potency (astro)

CC(COc1ccccc1)N(CCCl)Cc1ccccc1 (centres undefined)
active: Potency ([1]; tumour line A) 20 µM
inactive: Potency (Tov112D) | activity, negative = cell killing [1, 5] -26.4% | activity, negative = cell killing [1, 8] -13% | Potency (astro)

CCN1CCCC1CNC(=O)c1cc(S(=O)(=O)CC)c(N)cc1OC (centres undefined)
inactive: Potency (Tov112D) | activity, negative = cell killing [1, 5] 6.58% | activity, negative = cell killing [1, 6] -2.77% | activity, negative = cell killing [1, 8] -4.87% | Potency (astro)

CN(CCOc1ccc(NS(C)(=O)=O)cc1)CCc1ccc(NS(C)(=O)=O)cc1
inactive: Potency (Tov112D) | activity, negative = cell killing [1, 5] -5.75% | activity, negative = cell killing [1, 6] -4.11% | activity, negative = cell killing [1, 8] 4.34% | Potency (astro)

CCCNCC(O)COc1ccccc1C(=O)CCc1ccccc1 (centres undefined)
active: Potency ([1]; tumour line A) 7.08 µM
inactive: Potency (Tov112D) | activity, negative = cell killing [1, 8] 27.1% | Potency (astro)

Clc1ccccc1C(c1ccccc1)(c1ccccc1)n1ccnc1
inactive: Potency (Tov112D) | activity, negative = cell killing [1, 9] 1.49% | Potency (astro)
active: Potency ([1]; tumour line A) 11.2 µM

Cc1cn([C@H]2C[C@H](N=[N+]=[N-])[C@@H](CO)O2)c(=O)[nH]c1=O
inactive: Potency (Tov112D) | activity, negative = cell killing [1, 5] -5.14% and -10.6% | activity, negative = cell killing [1, 6] -11% and -22.6% | activity, negative = cell killing [1, 8] -8.55% and -21.3% | max response [2] -4.33% and 1.62%

Cn1cnc2c1c(=O)[nH]c(=O)n2C
inactive: Potency (Tov112D) | activity, negative = cell killing [1, 5] 0.295% | activity, negative = cell killing [1, 6] -15.5% | activity, negative = cell killing [1, 8] 1.28% | Potency (astro) | max response [2] 2.94%

CN1CCN2c3ccccc3Cc3ccccc3C2C1 (centres undefined)
active: Potency ([1]; tumour line A) 11.2 µM | Potency ([1]; tumour line D) 20 µM
inactive: activity, negative = cell killing [1, 8] -2.24%

Nc1c2c(nc3ccccc13)CCCC2
active: Potency ([1]; tumour line A) 20 µM
inactive: Potency (Tov112D) | activity, negative = cell killing [1, 5] 1.31% | activity, negative = cell killing [1, 8] -23.5% | max response [2] 4.58% | outcome [3]

O=C(Nc1ccc([N+](=O)[O-])cc1Cl)c1cc(Cl)ccc1O
inactive: max response [2] -12.4% | outcome [3]
active: Potency (Tov112D) 2 µM | Potency (astro) 0.282 µM

C[C@](N)(Cc1ccc(O)c(O)c1)C(=O)O
inactive: Potency (Tov112D) | activity, negative = cell killing [1, 5] -10.5% | activity, negative = cell killing [1, 6] -4.46% | activity, negative = cell killing [1, 8] 1.22% | max response [2] -1.2% | outcome [3]

CC[C@@]1(O)C(=O)OCc2c1cc1n(c2=O)Cc2cc3c(CN(C)C)c(O)ccc3nc2-1
inactive: activity, negative = cell killing [1, 8] -20.9%
active: Potency (Tov112D) 316 nM and 1.41 µM | Potency ([1]; tumour line A) 0.891 µM | Potency ([1]; tumour line D) 3.55 µM | Potency (astro) 17.8 µM

CCOC(=O)C(C)(C)Oc1ccc(Cl)cc1
inactive: Potency (Tov112D) | activity, negative = cell killing [1, 5] -9.66% | activity, negative = cell killing [1, 6] -5.13% | activity, negative = cell killing [1, 8] 5.62% | Potency (astro) | max response [2] 2.24% | outcome [3]

CN(C)CCC=C1c2ccccc2C=Cc2ccccc21
inactive: activity, negative = cell killing [1, 8] 15.9%
active: Potency ([1]; tumour line A) 14.1 µM

CN1CCN(CCCN2c3ccccc3Sc3ccc(Cl)cc32)CC1
inactive: Potency (Tov112D)
active: Potency (astro) 20 µM

Nc1nc2c(ncn2COC(CO)CO)c(=O)[nH]1
inactive: Potency (Tov112D) | activity, negative = cell killing [1, 9] -13.4% | activity, negative = cell killing [1, 10] -13.7% | activity, negative = cell killing [1, 11] -24.4% | Potency (astro)

COc1ccccc1OCC(O)CN1CCN(CC(=O)Nc2c(C)cccc2C)CC1 (centres undefined)
inactive: Potency (Tov112D) | activity, negative = cell killing [1, 5] -2.09% | activity, negative = cell killing [1, 6] -4.68% | activity, negative = cell killing [1, 8] -16.2% | Potency (astro)

O=c1c(-c2ccc(O)cc2)coc2cc(O)cc(O)c12
inactive: activity, negative = cell killing [1, 8] -25.8% | max response [2] -0.208% and 4.35%

Fc1ccc([C@@H]2CCNC[C@H]2COc2ccc3c(c2)OCO3)cc1
inactive: Potency (Tov112D) | Potency [4]

C[C@@H]1CC(=O)NN=C1c1ccc(NN=C(C#N)C#N)cc1
inactive: Potency (Tov112D) | activity, negative = cell killing [1, 5] -23.8% | activity, negative = cell killing [1, 8] -26.3% | Potency (astro)

Cc1cnc(C(=O)NCCc2ccc(S(=O)(=O)NC(=O)NC3CCCCC3)cc2)cn1
inactive: Potency (Tov112D) | activity, negative = cell killing [1, 5] -8.45% | activity, negative = cell killing [1, 6] -17.1% | activity, negative = cell killing [1, 8] 18% | Potency (astro)

CC(C)NCC(O)c1ccc(O)c(O)c1 (centres undefined)
inactive: Potency (Tov112D) | activity, negative = cell killing [1, 5] -7.24% | activity, negative = cell killing [1, 6] 4.85% | activity, negative = cell killing [1, 8] 7.09% | max response [2] -3.83% and 3.86%

COc1ccccc1N1CCN(CC(O)COc2cccc3ccccc23)CC1 (centres undefined)
active: Potency ([1]; tumour line A) 12.6 µM
inactive: activity, negative = cell killing [1, 8] -13.1%

COc1cc2nc(N3CCN(C(=O)c4ccco4)CC3)nc(N)c2cc1OC
active: Potency (astro) 25.1 µM
inactive: Potency (Tov112D)

Nc1ccn([C@H]2CC[C@@H](CO)O2)c(=O)n1
inactive: Potency (Tov112D) | activity, negative = cell killing [1, 5] -3.23% | activity, negative = cell killing [1, 6] -22.8% | activity, negative = cell killing [1, 8] -9.64% | Potency (astro) | max response [2] 4.04% and 0.741% | outcome [3]

O=c1[nH]cc(F)c(=O)[nH]1
inactive: Potency (Tov112D) | activity, negative = cell killing [1, 5] -26.1% | activity, negative = cell killing [1, 7] -11.3% | activity, negative = cell killing [1, 8] -29.9% | outcome [3]

O=C1c2c(O)ccc(O)c2C(=O)c2c(NCCNCCO)ccc(NCCNCCO)c21
inactive: activity, negative = cell killing [1, 9] -23.1%
active: Potency ([1]; tumour line A) 3.98 µM | Potency ([1]; tumour line B) 8.91 µM | Potency ([1]; tumour line D) 5.62 µM | Potency (astro) 5.01 µM | Potency [4] 1.76 µM

CN(Cc1cnc2nc(N)nc(N)c2n1)c1ccc(C(=O)N[C@@H](CCC(=O)O)C(=O)O)cc1
inactive: activity, negative = cell killing [1, 5] 5.57% | activity, negative = cell killing [1, 6] 3.85% | activity, negative = cell killing [1, 7] 1.95% | activity, negative = cell killing [1, 8] -0.888% | Potency (astro) | max response [2] -4.55% | outcome [3]

CN(C)CCCN1c2ccccc2CCc2ccc(Cl)cc21
inactive: activity, negative = cell killing [1, 8] -8.66%
active: Potency ([1]; tumour line A) 5.01 µM | Potency ([1]; tumour line B) 20 µM | Potency ([1]; tumour line D) 12.6 µM

OCCN1CCN(CCCN2c3ccccc3Sc3ccc(C(F)(F)F)cc32)CC1
active: Potency ([1]; tumour line A) 1.26 µM | Potency ([1]; tumour line D) 10 µM
inactive: Potency (Tov112D) | activity, negative = cell killing [1, 8] -28.6% | Potency [4]

CN1C(C(=O)Nc2ccccn2)=C(O)c2ccccc2S1(=O)=O
inactive: Potency (Tov112D) | activity, negative = cell killing [1, 9] -3.14% | activity, negative = cell killing [1, 10] -6.49% | activity, negative = cell killing [1, 11] 0.702% | Potency (astro)

CC#C[C@]1(O)CC[C@H]2[C@@H]3CCC4=CC(=O)CCC4=C3[C@@H](c3ccc(N(C)C)cc3)C[C@@]21C
inactive: Potency (Tov112D) | outcome [3]
